ADAM17 inh = inhibits human ADAM17 | P78536 | recombinant ADAM17, EDANS/DABCYL FRET peptide cleavage | inhibition, % at 6.95 µM | 370,000 compounds, 0.83% hits | AID 720648;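 active = inhibition above the mean of compounds lying between control limits plus 3 SD, set per campaign, cut at about 8.5% in these data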
Target sequence (P78536 215-824 limits assumed): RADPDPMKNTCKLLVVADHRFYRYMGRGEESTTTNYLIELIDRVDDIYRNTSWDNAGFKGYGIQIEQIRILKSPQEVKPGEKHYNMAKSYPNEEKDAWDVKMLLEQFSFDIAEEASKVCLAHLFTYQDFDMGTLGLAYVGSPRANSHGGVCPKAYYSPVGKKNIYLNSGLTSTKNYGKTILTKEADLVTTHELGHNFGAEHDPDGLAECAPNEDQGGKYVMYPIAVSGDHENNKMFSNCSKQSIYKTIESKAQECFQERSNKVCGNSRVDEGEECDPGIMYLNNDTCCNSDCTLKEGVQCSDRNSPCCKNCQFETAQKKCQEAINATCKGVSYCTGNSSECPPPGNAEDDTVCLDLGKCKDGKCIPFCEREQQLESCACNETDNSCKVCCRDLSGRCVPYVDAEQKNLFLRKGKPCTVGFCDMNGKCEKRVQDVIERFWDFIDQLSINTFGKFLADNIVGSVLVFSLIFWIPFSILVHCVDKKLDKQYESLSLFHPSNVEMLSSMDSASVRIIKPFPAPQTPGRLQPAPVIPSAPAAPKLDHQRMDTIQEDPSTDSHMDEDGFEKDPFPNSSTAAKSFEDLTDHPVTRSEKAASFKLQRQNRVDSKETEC
PLC-gamma1 inh = inhibitors of human phospholipase C gamma1; purified PLC-gamma1, fluorogenic substrate, fluorescence; AID 720700; inhibition, % at 12.2 µM; 370,000 compounds, 0.84% hits; in the data active = inhibition above about 9.5%
PLCb3 inh = PLC-beta3 (human) inhibition, primary screen; 370,000 compounds, 0.18% hits; inhibition, % at 12.2 µM; AID 720704; Q01970; Purified PLC-beta3, fluorogenic substrate, fluorescence; in the data active = inhibition above about 11%
ADAM10 inh = inhibitors of human ADAM10. O14672. recombinant ADAM10, EDANS/DABCYL FRET peptide cleavage, 3 h. inhibition, % at 7 µM. 370,000 compounds, 0.62% hits. AID 720582;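 active = inhibition above a per-campaign cutoff equal to the mean of compounds falling between control-based bounds plus 3 SD, cut at about 20% in these data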
KLK7 zymogen act = proKLK7 (human) activation, primary screen. purified proKLK7, EDANS-DABCYL substrate fluorescence; 100% is mature enzyme control, 0% vehicle. P49862. activation, % at 7 µM. 370,000 compounds, 0.9% hits;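 active = activation above the mean of all tested compounds plus 3 SD, computed per campaign excluding outliers beyond control limits, cut at about 13% in these data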
KLK7 act conf = proKLK7 activation, confirmation; 3,200 compounds, 68% hits; purified proKLK7, EDANS-DABCYL substrate fluorescence; scaled: vehicle 0, mature enzyme 100; shares compounds with KLK7 zymogen act; activation, % at 7 µM;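 active = activation, as change over the incubation, above the mean of all tested compounds plus 3 SD, cut at about 13% in these data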
EDANS interfere = fluorescence interference counter-screen for KLK7 activators | shares compounds with KLK7 zymogen act | EDANS-DABCYL substrate fluorescence interference, no enzyme, 4 h; solvent 0%, active enzyme control 100% | activation, % at 7 µM | 3,200 compounds, 80% hits | AID 686952;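 active = activation above the all-compound mean plus 3 SD, ignoring values outside control-based bounds, cut at about 4.8% in these data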;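 note: value is the 4 h activation minus the activation read at time zero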
EDANS interf = counter-screen for kallikrein-7 activators: EDANS-DABCYL interference, dose response; shares compounds with KLK7 zymogen act; 250 compounds, 20% hits; EC50, µM; EDANS-DABCYL peptide fluorescence interference, no enzyme; AID 720493;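 active = compounds that raise the fluorescence signal in this interference counterscreen, with EC50 at or below 10 µM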;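 note: intact quenched peptide substrate alone read at 355 nm excitation and 520 nm emission; signal is fluorescence gain from T0 to T4 after four hours at room temperature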
Numbers stand for hits; i = inactive; nt = not tested or not shown. Shown are actives, neighbours in structure and some others; about 2.9% of the full set was active somewhere.

SMILES | ADAM17 inh | PLC-gamma1 inh | PLCb3 inh | ADAM10 inh | KLK7 zymogen act | KLK7 act conf | EDANS interfere | others
CCCCNC(=O)C[C@H]1C[C@@]2(C(=O)OC)C(=C[C@H](C(C)C)O[C@@H]2C2CC2)N(Cc2cccc3ccccc23)C1=O | i | i | i | i | i | nt | nt
CCC(=O)Nc1c2c(nn1-c1ccc(OC)cc1)CSC2 | i | i | i | i | i | nt | nt
O=C1N(CCCO)CCC12CCCCC2 | i | i | i | i | i | nt | nt
CCN1CCN(Cc2c(O)ccc3c(C)cc(=O)oc23)CC1 | i | i | i | i | 44.0 | 70.7 | 72.9
CC[C@@]1(O)C(=O)OCc2c1cc1n(c2=O)Cc2cc3c(CN(C)C)c(O)ccc3nc2-1 | i | i | i | i | 59.6 | 70.0 | 76.1
O=C(CCn1nnc(-c2cccs2)n1)N1CCOCC1 | i | i | i | i | i | nt | nt
Cc1cccc(CN2CCc3c([nH]c4ccccc34)C2C(C)(C)C)n1 (stereo not given) | i | i | i | i | 13 | i | 12
O=S1(=O)CC(N2CCCC2)CN1 (stereo not given) | i | i | i | i | i | nt | nt
O=C(c1cnccn1)N1CCN(c2ccccc2)CC1 | i | i | i | i | i | nt | nt
CC(c1ccccc1)C1CC(=O)N(Cc2ccco2)C1=O (stereo not given) | i | i | i | i | 119 | i | i
Cc1ccc2nc(NC(=O)C3CCN(S(=O)(=O)c4cccnc4)CC3)sc2c1 | i | i | i | i | i | nt | nt
COc1cc(C(=O)Nc2cc(S(=O)(=O)N3CCOCC3)ccc2N2CCOCC2)cc(OC)c1C | i | i | i | i | i | nt | nt
O=C(COC(=O)c1cc(-c2ccco2)nc2ccccc12)NCc1ccccc1 | i | i | i | i | 22 | 51 | 55
O=C(NCCc1ccc(Cl)cc1)Nc1ccc(Cl)cc1 | i | i | i | i | i | nt | nt
COc1ccc(CC(=O)Nc2ccc(-c3cn4ccccc4n3)cc2)cc1OC | i | i | i | i | 32.6 | i | i
O=S(=O)(Nc1cccc(-c2cn3cccnc3n2)c1)c1ccc(Cl)cc1 | i | i | i | i | 28 | i | 6.4
COc1ccccc1NC(C)=O | i | i | i | i | i | nt | nt
Cc1ccc(S(=O)(=O)N2[C@@H](CO)CO[C@H]2CC(=O)c2ccc(F)cc2)cc1 | i | i | i | i | i | nt | nt
Nc1nc2ncccn2c1-c1ccc(C(F)(F)F)cc1 | i | i | i | i | 25.8 | 60.0 | 62.7
Cc1cc(C)c(C#N)c(SCC(=O)Nc2cc(C)on2)n1 | i | i | i | i | 15.7 | 102.5 | 109.0
Cc1cccc(/N=C2/NC(=O)C(Cc3ccccc3)S2)n1 (stereo not given) | i | i | i | i | i | nt | nt
O=C(NC1CCCCN(Cc2ccc(Cl)cc2)C1=O)c1ccc(-c2ccccc2)cc1 (stereo not given) | i | i | i | i | i | nt | nt
CS(=O)(=O)Nc1ccc(C2=NN(C(=O)CCCC(=O)O)C(c3cccs3)C2)cc1 (stereo not given) | i | i | i | i | 26 | 48 | 74
COc1cccc(-c2nc3ccccc3s2)c1O | i | i | i | i | 25 | i | i
N#Cc1ccccc1NC(=S)NC(=O)c1cccs1 | i | i | i | i | 14.4 | 13.9 | 16.3
CC1CCCCC1NC(=O)c1cc2c(=O)n3ccccc3nc2n1C (stereo not given) | i | i | i | i | 41 | i | i
COc1ccc(C(=O)Nc2sc(C(=O)N(C)C)c(C)c2C#N)cc1[N+](=O)[O-] | i | i | i | i | i | nt | nt
CSc1nc2[nH]c3c(c2c2nnnn12)CCCC3 | i | i | i | i | 14.2 | i | 9.8

Bioassay records (PubChem)
